SMN2 splice enh = increases expression of the SMN2 splice variant | HEK293 SMN2-luciferase splicing reporter, luminescence, 30-36 h | 210,000 compounds, 2.8% hits | Potency, µM (titrated, usually from 46.1 µM), for inactives: at the top dose activity change, positive = activation, actives largely listed as activators; further: % of control where 0% means no effect; nearly all actives have a fitted effect of over 55% in size
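HEK293 cells carry an SMN2 minigene-luciferase reporter in which exon 7 inclusion puts luciferase in frame. Cells were seeded at 2000 cells/well, attached for 10-12 hours, then exposed to compounds for 30-36 hours at 37C before ONE-Glo luminescence.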
Luc counter = blocks Kinase-Glo luciferase, a counter-screen artifact. Kinase-Glo luciferase, ATP luminescence, 8 min. Q27757. Potency, µM (highest dose often 38.3 µM), for inactives: at the top dose activity change, negative = inhibition, hits mostly inhibitors. 200,000 compounds, 0.28% hits. AID 1379; further: on the % scale 0 is the no-effect control and ±100 the full control effect; nearly all actives have a fitted effect of over 60% in size
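Recombinant Kinase-Glo luciferase, 10 uM ATP (linear range), luciferin; imidazole pH 7.2 / KCl / MgCl2 / Tween / BSA buffer; 8 min RT; luminescence.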
NPC1 promoter act = activators of NPC1 promoter; 320,000 compounds, 2.4% hits; Huh7 NPC1 promoter luciferase reporter, 24 h; Potency, µM (series often up to 9.22 µM), for inactives: at the top dose activation, most hits filed as activators; further: % of control where 0% means no effect; nearly all actives have a fitted effect of over 60% in size
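Stable NPC1-promoter luciferase Huh7 line; cpd (DMSO) 24 h, 37 °C, 5% CO2; Amplite luciferase reagent 10 min RT; luminescence readout. qHTS format.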
ELG1 genotox = inducers of genotoxicity in HEK293T ELG1-luciferase cells; 330,000 compounds, 1.3% hits; HEK293T ELG1-luciferase reporter, luminescence, 16 h; Potency, µM (titrated, usually from 46 µM), inactives show at the top dose activity change, positive = activation, usual class: activators; further: % of control where 0% means no effect; nearly all actives have a fitted effect of over 60% in size
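Genotoxicity was scored as increased ELG1-luciferase reporter signal, measured by ONE-Glo luminescence (30 min, room temperature). Compound or vehicle exposure of the HEK293T reporter cells lasted 16 hr at 37°C.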
FLuc counter = inhibits or activates purified firefly luciferase, miR-21 counter-screen. purified FLuc, Km substrates, luminescence inhibition. P08659. Potency, µM (titrated, usually from 57.5 µM), without a hit: at the highest dose activity change, negative = inhibition, actives largely listed as inhibitors. AID 588342. 360,000 compounds, 6.9% hits;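 further: plate controls were vehicle for no effect and reference inhibitor for full effect; nearly all actives have a fitted effect of over 55% in size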
Target sequence (P08659 whole entry, looked up): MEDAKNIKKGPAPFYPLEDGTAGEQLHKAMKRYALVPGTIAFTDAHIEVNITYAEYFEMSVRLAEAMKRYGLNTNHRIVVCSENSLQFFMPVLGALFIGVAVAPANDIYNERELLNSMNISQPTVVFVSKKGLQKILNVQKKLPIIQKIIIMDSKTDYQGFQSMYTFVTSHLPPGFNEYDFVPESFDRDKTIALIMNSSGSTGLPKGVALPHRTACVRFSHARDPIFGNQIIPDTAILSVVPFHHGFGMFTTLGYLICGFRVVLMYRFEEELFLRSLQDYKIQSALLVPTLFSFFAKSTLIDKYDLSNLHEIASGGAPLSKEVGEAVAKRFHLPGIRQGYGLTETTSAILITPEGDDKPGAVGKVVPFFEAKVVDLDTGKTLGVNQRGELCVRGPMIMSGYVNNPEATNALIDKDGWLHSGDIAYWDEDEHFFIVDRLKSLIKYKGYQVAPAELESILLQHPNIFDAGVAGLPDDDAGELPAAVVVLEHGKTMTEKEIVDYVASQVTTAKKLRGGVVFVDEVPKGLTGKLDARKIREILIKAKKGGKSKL
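Purified P. pyralis luciferase (10nM final) with 10uM D-luciferin and 10uM ATP (Km levels) in 50mM Tris acetate pH 7.5, 10mM Mg acetate, 0.01% Tween-20, 0.05% BSA; qHTS 6-point titration, ~60 µM downward; luminescence read.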
Rab9 promoter act = activates the Rab9 promoter; Huh7 Rab9 promoter-luciferase reporter, luminescence, 24 h; Potency, µM (titrated, usually from 9.22 µM), without a hit: at the highest dose activation, negative = inhibition, hits mostly activators; 320,000 compounds, 2.8% hits; AID 485297; further: % of control where 0% means no effect; nearly all actives have a fitted effect of over 60% in size
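Measured in stably transfected Huh7 cells bearing a Rab9 promoter–luciferase construct: 24 h compound treatment at 37 °C, followed by luminescence detection.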
Numbers without * were called inactive; ? = inconclusive; . = no result given; [ ] = remark or other dose. This is a sample that favours compounds with a hit; in the whole collection about 7.3% have one here. The call rests on the fitted dose curve; in most records, active means well fitted curve in the direction sought with a large enough effect; inconclusive means small, poorly fitted or top-dose-only effect, or another doubt; inactive means no such curve, though single readings can be large; an effect the other way counts as inactive or inconclusive. Potency means the concentration at half of the fitted maximal effect.

SMILES	SMN2 splice enh	Luc counter	NPC1 promoter act	ELG1 genotox	FLuc counter	Rab9 promoter act
COc1cc(/C=N/N2CCN(c3ccccc3OC)CC2)ccc1OC(C)=O	.	.	4%	9%	19µM*	3%
c1ccc(-c2nc3ccccc3nc2-c2ccccn2)nc1	39%	1%	2%	0%	-6%	0%
Cc1cc(C)n(CCc2nc(-c3cc4ccccc4o3)cs2)n1	-36%	1%	20%	10%	17µM*	21%
CCCc1cc(C(=O)NCc2ccccc2)no1	?	-1%	15%	23µM*	?	19%
CCc1ccc(CNc2ccc3c(c2)ncn3C(C)(C)C)cc1	16µM*	.	3.2µM*	?	6µM*	4µM*
Cc1cc(NO)nc(-c2ccc(Br)cc2)n1	16µM*	1%	?	?	24µM*	4.5µM*
O=C(CSc1nnnn1C1CCCCC1)Nc1cccc(NC(=O)c2ccco2)c1	-1%	0%	-1%	-3%	17µM*	-9%
CN(c1ccc(C(=O)Nc2ccc3c(c2)OCCO3)cc1)S(C)(=O)=O	11µM*	-12%	2.2µM*	?	7.6µM*	1.6µM*
O=C(Nc1ccn(Cc2ccc(Cl)cc2)n1)c1ccc2c(c1)OCO2	6%	-3%	.	.	21µM*	.
O=C(COC(=O)c1cc(=O)[nH]c2ccccc12)c1cccs1	.	-4%	-2%	-2%	12µM*	-7%
CCc1ccc(OCC(=O)Nc2ccncc2)c(Br)c1	.	.	1%	?	3.4µM*	0%
Cc1ccc(S(=O)(=O)Nc2nnc(C(C)(C)C)s2)cc1	.	.	-2%	-2%	-3%	0%
CC(C)(C)c1ccc(C(=O)/C=C2\NC(=O)CS2)cc1	3.2µM*	-8%	0.4µM*	?	0.3µM*	0.63µM*
COc1ccc(C(=O)Nc2ccc3ccccc3n2)c(OC)c1OC	.	.	?	0.33µM*	0.21µM*	?
COc1ccc2c(c1)c(CC(=O)Nc1ccc(C(C)=O)cc1)c(C)n2C(=O)c1ccc(Cl)cc1	21%	4%	-3%	0%	-18%	0%
O=C(Cn1ncn2nc(-c3ccccc3)cc2c1=O)NCc1ccccn1	.	.	1%	2%	11µM*	11%
Cc1ccc(C(=O)O)cc1Nc1nc2ccccc2n2nnnc12	?	.	.	.	17µM*	.
Cc1cccc2c1NC(=O)/C2=C\C(=O)c1cccs1	-33%	-4%	0%	8%	4.8µM*	0%
Cc1cc(C(=O)N2CCc3c([nH]c4ccccc34)C2c2cccc(Cl)c2)nn1C (stereo unspecified)	.	-1%	1%	-11%	-10%	-1%
COc1cccc(F)c1C(=O)NC(=O)Nc1ccc2nc(C)oc2c1	.	.	0%	1%	-7%	-2%
CC(C)c1ccc(NC2CCCN(C(=O)c3ccoc3)C2)cc1 (stereo unspecified)	.	.	-7%	0%	-4%	6%
COC(=O)c1ccc(NC(=O)Nc2ccc(F)cc2)cc1	-4%	-1%	?	8%	11µM*	?
Cc1ccn2cc(-c3ccc(S(=O)(=O)N4CCOCC4)cc3)nc2c1	8%	0%	?	7%	?	?
CC(=O)N1N=C(c2ccc(C)cc2)OC1c1ccc(C(C)C)cc1 (stereo unspecified)	?	-7%	2.5µM*	?	3µM*	2.5µM*
NC(=NC(=O)c1ccc(OC(F)(F)F)cc1)c1ccc(C(F)(F)F)cn1	.	.	-3%	-3%	1%	-12%
SMILES	SMN2 splice enh	Luc counter	NPC1 promoter act	ELG1 genotox	FLuc counter	Rab9 promoter act
Cc1ccc(CNC(=O)CN2C(=O)C3(SCC(=O)N3c3ccc(F)cc3)c3ccccc32)cc1 (stereo unspecified)	.	.	.	.	-11%	.
CC1(C(=O)N2CCN(c3ccccc3)CC2)CC1(Cl)Cl (stereo unspecified)	8%	4%	-2%	-3%	0%	-4%
Cc1nc2ccccc2c2nc3ccccc3n12	4%	2%	7%	?	?	3%[1.84 µM]
CN(C)/C=C/c1[nH]c(=O)[nH]c(=O)c1[N+](=O)[O-]	.	.	1%	4%	-1%	1%
COC(=O)c1sc(NC(=O)c2cc3c(s2)CCCC3)nc1C	4.5µM*	-4%	28%	1.2µM*	2.4µM*	4%[1.84 µM]
CCC(C)c1ccc(NC(=O)N2CCOCC2)cc1 (stereo unspecified)	.	.	2.5µM*	?	15µM*	2.5µM*
COc1cccc(-c2noc(-c3ccc(Br)o3)n2)c1	22µM*	-12%	2.5µM*	?	3µM*	1.4µM*
CCOC(=O)c1ccccc1NC(=O)c1c(C)oc2ncnc(N3CCOCC3)c12	.	.	.	.	-14%	.
O=C(CSc1ncc(-c2ccccc2)nn1)NCc1ccco1	.	0%	0%	-3%	-1%	-6%
C=C(C)CNC(=O)CCc1nnc(C2(c3ccc(Cl)cc3)CCC2)o1	.	2%	11%	12%	?	?
CCc1ccc(/C=N/NC(=O)c2nnn(-c3nonc3N)c2C(C)C)cc1	.	.	-5%	5%	2.4µM*	-7%
CCCc1nn(C)c2c(=O)[nH]c(-c3cc(S(=O)(=O)N(CCO)CCO)ccc3OCC)nc12	.	.	-4%	-2%	1%	7%
C=CCC[C@H](Cc1ccc(F)cc1)C(=O)OC[C@@H](C)NC(=O)[C@@H](CC=C)CC(=O)N[C@H](CO)Cc1ccccc1	.	.	.	-9%	.	.
CC(C)(C)OC(=O)N1CCC(c2c(C(=O)NCCc3ccsc3)cnn2-c2ccccc2Cl)CC1	.	.	.	.	-10%	.
c1cncc(-c2nn[nH]n2)c1	-6%	2%	-3%	3%	2%	-1%
NC(=O)c1cc(-c2ccccc2)sc1NC(=O)CN1CCCCC1	-3%	1%	0%	-5%	19µM*	-3%
COc1ccc(/C=C/C(=O)NCCC(=O)N2CCCN(C)CC2)cc1	-3%	0%	-1%	1%	3%	1%
Cc1ccc2oc(=O)cc(CN3CC(C)OC(C)C3)c2c1 (stereo unspecified)	.	.	0%	4%	3%	2%
CCOC(=O)N1CCN(C(=O)c2ccc(OC)cc2)CC1	.	0%	-1%	-1%	-1%	1%
CC1(C)Cc2nc3sc4c(NCCO)ncnc4c3cc2CS1	.	.	21%	1%	19µM*	?
Cc1cc(C)nc(NC(=O)NC(=O)c2ccccc2)n1	.	.	-2%	0%	2%	-1%
CC(C)(C)c1ccc(-c2nc(-c3ccncc3)no2)cc1	17%	1%	0.4µM*	?	0.95µM*	0.45µM*
O=C(NCCN1CCOCC1)c1cc(-c2ccccc2)on1	-3%	1%	14%	18µM*	-3%	20%
CN(C)c1ccc(C2Nc3ccccc3C(=O)N2CCCN2CCOCC2)cc1 (stereo unspecified)	.	.	7%	12%	4.8µM*	19%
O=C(NC(=S)Nc1ccccc1N1CCCCC1)c1cccs1	-1%	-1%	0%	-2%	-1%	-3%
COC(=O)c1cccc(NC(=O)c2ccccc2)c1	.	.	24%	7%	?	?
CC(C)CC(=O)Nc1ccc(-c2cn3cccnc3n2)cc1	.	.	?	?	15µM*	28%

Screening data as filed in PubChem.
